This is an account of results in the supplement of paper PMC10127200.

Test in all cases: Euclidean distance of Cell Painting phenotypic profile (signed KS, 77 features) to DMSO centroid (dimensionless distance); 5 or 10 uM (library dependent); higher = stronger phenotypic change vs DMSO (phenoactivity)
What all share (details): 48 h

The test system of one assay is 786-O. The essentials: (§1)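 Phenoactivity is defined as the Euclidean distance from a compound profile to the median vehicle profile. Each profile comprised 77 Harmony features, scored as signed Kolmogorov-Smirnov statistics versus same-plate vehicle wells, then plate-position corrected, correlation-weighted and replicate-averaged at the top dose. Five cancer lines and one healthy fibroblast line were exposed to library compounds for 48 h at 10 or 5 uM (0.1% DMSO final).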

The subject of the next assay is A549. The essentials:
as §1

Another assay deals with DU145. Put shortly: as §1
In a further assay the test system is FB. Put shortly: as §1
In another assay the test system is HEPG2. The essentials:
as §1

The test system of the next assay is OVCAR4. Put shortly: as §1

Structures can show the parent of a compound that is named as a salt.

With `CC[C@H]1OC(=O)[C@H](C)[C@@H](O[C@H]2C[C@@](C)(OC)[C@@H](O)[C@H](C)O2)[C@H](C)[C@@H](O[C@@H]2O[C@H](C)C[C@H](N(C)C)[C@H]2O)[C@](C)(O)C[C@@H](C)C(=O)[C@H](C)[C@@H](O)[C@]1(C)O` [Erythromycin thiocyanate], the Euclidean distance is 1.01 in the assay on 786-O; 1.44 in the assay with A549; 0.991 with DU145; 1.53 with FB; 0.812 in the assay on HEPG2; 1.95 in the assay on OVCAR4.

Turning to `CC1(C)S[C@@H]2[C@H](NC(=O)[C@H](N)c3ccc(O)cc3)C(=O)N2[C@H]1C(=O)O` [Amoxicillin trihydrate], the Euclidean distance came out at 0.875 with 786-O; 1 in the assay on A549; 0.666 in the assay with DU145; 0.987 in the assay with FB; 0.529 in the assay with HEPG2; 1.31 with OVCAR4.

Turning to `CS(=O)(=O)c1ccc([C@@H](O)[C@@H](CF)NC(=O)C(Cl)Cl)cc1` [Florfenicol], the Euclidean distance in the assay on 786-O was 1.1; with A549 it was 0.738; in the assay on DU145 it was 0.807; in the assay with FB, 1.12; in the assay with HEPG2 it was 0.739; in the assay with OVCAR4 it was 0.76.

Take `CCCCOC(=O)c1ccc(N)cc1` [Butamben]: the Euclidean distance with 786-O came to 1.09; in the assay on A549, 0.881; with DU145 it was 0.906; in the assay with FB, 1.05; with HEPG2 it was 0.737; in the assay on OVCAR4 it was 1.03.

Consider `O=C(O)[C@]1(Cc2cccc(Nc3nccs3)n2)CC[C@@H](Oc2cccc(Cl)c2F)CC1`, for which the Euclidean distance came out at 2.59 in the assay with 786-O; 3.36 with A549; 0.648 with DU145; 0.818 in the assay on FB; 0.498 in the assay on HEPG2; 2.16 in the assay with OVCAR4.

On to `COCCOc1cnc2ccn([C@H](C)c3nnc4c(F)cc(-c5cnn(C)c5)cn34)c(=O)c2c1`, for which the Euclidean distance turned out to be 1.01 in the assay on 786-O; 1.18 in the assay on A549; 1.5 in the assay with DU145; 1.29 in the assay on FB; 1.39 with HEPG2; 1.46 with OVCAR4.

Consider `CCOc1cc(CC(=O)N[C@@H](CC(C)C)c2ccccc2N2CCCCC2)ccc1C(=O)O` [Repaglinide], for which the Euclidean distance in the assay with 786-O is 1.98; in the assay with A549, 0.783; with DU145 it was 1.26; in the assay on FB, 1.42; in the assay on HEPG2 it was 1.04; in the assay with OVCAR4, 1.55.

`CO/N=C1\C[C@]2(C[C@@H]3C[C@@H](C/C=C(\C)C[C@@H](C)/C=C/C=C4\CO[C@@H]5[C@H](O)C(C)=C[C@@H](C(=O)O3)[C@]45O)O2)O[C@H](/C(C)=C/C(C)C)[C@H]1C` [Moxidectin]: the Euclidean distance turned out to be 3.17 in the assay with 786-O; 2.11 with A549; 2.44 in the assay with DU145; 1.21 in the assay on FB; 0.757 in the assay on HEPG2; 1.63 with OVCAR4.

As to `COC(=O)Nc1nc2cc(Sc3ccccc3)ccc2[nH]1` [Fenbendazole], the Euclidean distance in the assay on 786-O was determined as 2.61; in the assay with A549 it was 2.78; with DU145 it was 3.05; in the assay on FB it was 2.21; in the assay on HEPG2 it was 2.12; in the assay with OVCAR4, 2.83.

For `CC[C@H](Nc1ncnc2[nH]cnc12)c1nc2cccc(F)c2c(=O)n1-c1ccccc1` [CAL-101 (Idelalisib. GS-1101)], the Euclidean distance with 786-O worked out at 1.28; in the assay with A549, 0.736; in the assay with DU145, 1.32; with FB, 1.79; in the assay on HEPG2 it was 0.747; with OVCAR4 it was 1.56.

Turning to `CCc1ccc(N(CC(C)C)S(=O)(=O)c2ccc(OCC3CCOCC3)c(CO)c2)cc1`, the Euclidean distance with 786-O turned out to be 1.56; with A549 it was 1.56; in the assay with DU145, 1.9; in the assay with FB, 1.05; in the assay on HEPG2, 0.857; in the assay on OVCAR4, 1.66.

`CCOc1nc2cccc(C(=O)OC(C)OC(=O)OC3CCCCC3)c2n1Cc1ccc(-c2ccccc2-c2nn[nH]n2)cc1` (stereo not drawn) [Candesartan Cilexetil]: the Euclidean distance came out at 1.1 with 786-O; 0.605 in the assay with A549; 1.35 in the assay with DU145; 0.788 with FB; 1.82 in the assay with HEPG2; 1.29 in the assay on OVCAR4.

Take `CC(C)(C)c1ccc(C(O)CCCN2CCC(C(O)(c3ccccc3)c3ccccc3)CC2)cc1` (stereo not drawn) [Terfenadine]: the Euclidean distance was determined as 1.05 in the assay on 786-O; 4.51 in the assay on A549; 1.53 with DU145; 1.18 with FB; 1.05 in the assay with HEPG2; 1.52 in the assay on OVCAR4.

As to `Cn1cc(C2=C(c3cn(CCCSC(=N)N)c4ccccc34)C(=O)NC2=O)c2ccccc21` [Ro 31-8220 Mesylate], the Euclidean distance with 786-O was 2.7; in the assay on A549, 3.02; with DU145, 2.58; in the assay with FB it was 2.92; with HEPG2 it was 3.24; in the assay with OVCAR4, 2.82.

Take `CCCCOC(=O)c1ccccc1Nc1cccc(C(F)(F)F)c1` [Ufenamate]: the Euclidean distance in the assay on 786-O amounted to 1.52; with A549, 0.505; with DU145, 1.4; with FB, 1.25; in the assay on HEPG2 it was 0.931; in the assay on OVCAR4, 1.83.

As to `CCCC1O[C@@H]2C[C@H]3[C@@H]4CCC5=CC(=O)C=C[C@]5(C)[C@H]4[C@@H](O)C[C@]3(C)[C@]2(C(=O)CO)O1` (stereo partly drawn) [Budesonide], the Euclidean distance stood at 3.14 in the assay on 786-O; 1.89 with A549; 2.06 in the assay with DU145; 3.49 with FB; 2.09 with HEPG2; 2.47 in the assay with OVCAR4.

As for `COc1ccc(-c2oc3c(CC=C(C)C)c(O[C@@H]4O[C@H](CO)[C@@H](O)[C@H](O)[C@H]4O)cc(O)c3c(=O)c2O[C@@H]2O[C@@H](C)[C@H](O)[C@@H](O)[C@H]2O)cc1` [Icariin], the Euclidean distance came out at 0.632 with 786-O; 0.62 in the assay with A549; 0.973 in the assay on DU145; 0.818 in the assay on FB; 0.96 with HEPG2; 0.993 in the assay with OVCAR4.

In the case of `CC(C)n1cnc2c(NCCc3ccc(O)cc3)nc(-c3csc4ccccc34)nc21` [StemRegenin 1 (SR1)], the Euclidean distance was found to be 0.931 with 786-O; 1.13 in the assay with A549; 1.12 in the assay with DU145; 1.04 with FB; 1.04 with HEPG2; 0.909 with OVCAR4.

Consider `C[C@@H](O)[C@H]1C(=O)N2C(C(=O)O)=C(SCCNC=N)C[C@H]12` [Imipenem], for which the Euclidean distance stood at 0.957 in the assay on 786-O; 1.45 in the assay with A549; 0.986 with DU145; 0.737 with FB; 0.883 in the assay with HEPG2; 0.789 with OVCAR4.

On to `CC(C)(C)NCC(O)c1ccc(O)c(CO)c1` (stereo not drawn) [Salbutamol Sulfate], for which the Euclidean distance in the assay with 786-O is 1.57; in the assay with A549, 0.928; with DU145, 1.27; with FB, 0.735; with HEPG2, 1.31; with OVCAR4, 1.78.

Turning to `CN1CCN(c2ccc(C(=O)Nc3n[nH]c4ccc(Cc5cc(F)cc(F)c5)cc34)c(NC3CCOCC3)c2)CC1` [Entrectinib (RXDX-101)], the Euclidean distance was 5.06 in the assay on 786-O; 3.73 in the assay with A549; 4.31 in the assay on DU145; 5.6 in the assay on FB; 5.43 in the assay with HEPG2; 4.97 in the assay with OVCAR4.

In the case of `C#C[C@]1(O)CC[C@H]2[C@@H]3CCC4=CCCC[C@@H]4[C@H]3C(=C)C[C@@]21CC` [Desogestrel], the Euclidean distance in the assay on 786-O was found to be 0.933; in the assay on A549, 0.431; in the assay with DU145, 0.928; in the assay on FB, 0.753; with HEPG2 it was 0.742; in the assay with OVCAR4, 0.826.

Consider `CC[C@H]1OC(=O)C[C@@H](O)[C@H](C)[C@@H](O[C@@H]2O[C@H](C)[C@@H](O[C@H]3C[C@@](C)(O)[C@@H](O)[C@H](C)O3)[C@H](N(C)C)[C@H]2O)[C@@H](CC=O)C[C@@H](C)C(=O)/C=C/C(C)=C/[C@@H]1CO[C@@H]1O[C@H](C)[C@@H](O)[C@@H](OC)[C@H]1OC` [Tylosin], for which the Euclidean distance turned out to be 0.535 in the assay on 786-O; 1.08 in the assay with A549; 0.612 in the assay with DU145; 0.794 in the assay on FB; 0.42 in the assay on HEPG2; 0.917 with OVCAR4.
